Measured values published in PMC4336329 (PLoS ONE, 2015).
In all, about 310,000 compounds went through this assay and about 14,000 (4.5%) showed an effect of 50% or more. The effect is printed as a negative number. The list comes from a sample in which strong results are over-represented; it also holds similar structures and randomly drawn compounds.

target: human ether-à-go-go-related gene (hERG) potassium channel (human, UniProt Q12809); assay: primary screen, population patch clamp on CHO cells stably expressing hERG; higher = less effect of the substance
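Further: peak tail current of the secondary pulse compared with the same well before compound.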

Sequence of human ether-à-go-go-related gene (hERG) potassium channel (Q12809 whole entry, looked up): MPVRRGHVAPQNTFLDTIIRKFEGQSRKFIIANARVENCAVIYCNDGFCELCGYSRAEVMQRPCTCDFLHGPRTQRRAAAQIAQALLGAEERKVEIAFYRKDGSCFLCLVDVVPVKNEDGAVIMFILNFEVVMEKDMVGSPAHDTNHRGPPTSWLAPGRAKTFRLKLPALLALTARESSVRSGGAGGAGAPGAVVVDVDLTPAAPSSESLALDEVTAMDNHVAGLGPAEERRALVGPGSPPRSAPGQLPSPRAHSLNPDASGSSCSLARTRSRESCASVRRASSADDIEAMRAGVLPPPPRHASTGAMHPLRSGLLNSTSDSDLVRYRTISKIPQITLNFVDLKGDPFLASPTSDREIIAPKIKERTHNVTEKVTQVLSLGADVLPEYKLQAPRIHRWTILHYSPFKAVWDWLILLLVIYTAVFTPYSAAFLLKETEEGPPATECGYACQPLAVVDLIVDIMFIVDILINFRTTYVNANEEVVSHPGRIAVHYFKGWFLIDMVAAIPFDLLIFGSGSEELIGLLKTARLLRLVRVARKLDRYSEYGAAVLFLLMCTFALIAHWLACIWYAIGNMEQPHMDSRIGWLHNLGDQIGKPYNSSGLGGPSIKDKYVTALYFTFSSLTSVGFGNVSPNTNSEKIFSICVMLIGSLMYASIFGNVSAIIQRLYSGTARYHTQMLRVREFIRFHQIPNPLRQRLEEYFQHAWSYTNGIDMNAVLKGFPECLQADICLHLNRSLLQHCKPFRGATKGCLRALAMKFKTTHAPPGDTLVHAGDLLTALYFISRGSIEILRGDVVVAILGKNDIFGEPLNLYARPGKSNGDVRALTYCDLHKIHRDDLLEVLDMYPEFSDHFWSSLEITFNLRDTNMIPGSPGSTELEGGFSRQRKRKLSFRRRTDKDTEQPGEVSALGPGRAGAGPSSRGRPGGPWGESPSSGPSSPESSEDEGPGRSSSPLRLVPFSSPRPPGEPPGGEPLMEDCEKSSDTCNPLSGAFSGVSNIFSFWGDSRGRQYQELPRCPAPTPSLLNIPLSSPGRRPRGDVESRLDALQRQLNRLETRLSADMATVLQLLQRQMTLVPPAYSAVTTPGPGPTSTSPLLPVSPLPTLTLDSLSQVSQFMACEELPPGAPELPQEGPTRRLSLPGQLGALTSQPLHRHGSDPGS

| SMILES | hERG current change (%, negative = inhibition) at 10uM |
| --- | --- |
| Cc1cccc(OCCNc2cc(N3CCOCC3)ccc2[N+](=O)[O-])c1 | -12.8% |
| CO/N=C/c1cccn1-c1nccc(OC)c1C#N | 19.1% |
| Cc1nnc(SCC(=O)NNC(=O)CC#N)[nH]c1=O | -7.01% |
| COc1cccc(C(=O)N2CCN(Cc3cccc(F)c3)CC2)c1.O=C(O)C(=O)O | -7.48% |
| CC(=O)N1CCC(=NNC(=O)c2cc3ccccc3cc2O)CC1 | 16.8% |
| CCN1CCN(CC(O)COc2ccc3c(C)cc(=O)oc3c2)CC1.Cl (stereo not shown) | -0.83% |
| CCN1CCN(C(=S)Nc2sc(C)c(-c3ccccc3)c2C(=O)OC)CC1 | 15.3% |
| CC(C)(O)C#Cc1ccc(CN2CCCC(CO)(Cc3cccc(Cl)c3)C2)cc1 (stereo not shown) | -6.28% |
| Cc1nc2sc(C(c3cccc(F)c3)N3CCCCC3)c(O)n2n1 (stereo not shown) | 4.79% |
| O=C(CSc1ccc2nnc(-c3ccccc3)n2n1)NCc1ccc2c(c1)OCO2 | -80.3% |
| CCc1c(C)sc2nc3c(C(=O)N4CCOCC4)cc(C(=O)c4ccccc4O)cn3c(=O)c12 | -10.7% |
| O=C(NCCN1CCN(c2ccccc2F)CC1)c1cccn2c(=O)c3ccccc3nc12 | -71.5% |
| COC(=O)CCCC(=O)NC1CCCN(C2Cc3ccccc3C2)C1 (stereo not shown) | -10.6% |
| Cc1ccccc1C(=O)NCCCNC(=O)c1cnccn1 | 13.5% |
| CCC1=NN(C(=O)c2ccc(C)cc2)C(O)(c2ccc(Br)cc2)C1 (stereo not shown) | -10.7% |
| O=[N+]([O-])c1ccccc1S(=O)(=O)N1CCN(C2CCCC2)CC1 | 0.58% |
| CC(/C=C/c1cccc([N+](=O)[O-])c1)=N/NC(=O)c1cccnc1 | -22.7% |
| O=c1[nH]c(O)c(C=Nc2ccc(F)c(Cl)c2)c(=O)[nH]1 | 7.3% |
| CCOc1cc(C(=O)N/N=C(\C)Cc2ccc(OC)cc2)cc(OCC)c1OCC | -3.15% |
| CC(=O)Nc1ccc(S(=O)(=O)NCC(=O)OCC(=O)N2CCCc3ccccc32)cc1 | 4.4% |
| N#Cc1ccc(OCC(O)CN2CCN(C(c3ccccc3)c3ccccc3)CC2)cc1 (stereo not shown) | -72.1% |
| COc1ccc(NC(=O)CN2CCN(c3ccccc3)CC2)cc1 | 1.85% |
| O=C(c1cccc(C(F)(F)F)c1)C1CCCN(Cc2ccc(OCCO)cc2)C1 (stereo not shown) | -69.8% |
| CCOc1ccccc1CN1CCCC(C(=O)Nc2cccc(-n3cccn3)c2)C1 (stereo not shown) | -69.5% |
| O=C1c2ccccc2C(=O)C1(CO)c1ccc(OC(F)F)cc1 | 18.3% |
| Cc1ccccc1Nc1nc(N)nc(CN2CCN(C(=O)c3ccccc3)CC2)n1 | -37.9% |
| CCn1c(=O)cc(SCC(=O)N2CCN(C)CC2)c2ccccc21 | 6.22% |
| COCC1CCN(Cc2nc(COc3ccccc3)no2)C1 (stereo not shown) | 12.3% |

| SMILES | hERG current change (%, negative = inhibition) at 10uM |
| --- | --- |
| CC(=O)OCCCN1C(=O)c2cccc3cc(Br)cc(c23)C1=O | 4.74% |
| COc1ccc(NC2CCN(C3CC(=O)N(c4ccc(F)c(Cl)c4)C3=O)CC2)cc1 (stereo not shown) | -54.8% |
| Cc1cccc(NC(=O)c2ccccc2OCC(=O)N2CCOCC2)c1C | -6.62% |
| Cc1c(NC(=O)C(C)OC(=O)c2cc(Cl)ccc2O)c(=O)n(-c2ccccc2)n1C (stereo not shown) | 15.3% |
| Cn1c(Nc2ccccc2)nc2ccccc21 | 1.74% |
| O=C(Nc1cccc(F)c1)N1CCC(n2c(=O)[nH]c3ccccc32)CC1 | -19% |
| O=C(c1cc(-c2ccccc2Cl)nc2ccccc12)N1CCC1 | -12.4% |
| CN(C)CCCN(C(=O)COc1ccccc1)c1nc2ccc(F)cc2s1.Cl | -68% |
| CC[C@H](C)[C@@H](C(=O)N1CCNCC1)n1cc([C@@H](N)CC(C)C)nn1.Cl | 11.9% |
| CCOC(=O)CNC(=O)c1ccc2[nH]c3c(c2c1)CCCC3 | 11.5% |
| O=C(c1cc(COc2ccc(F)cc2Cl)on1)N1CC[C@@H]2CCCC[C@H]2C1 | 12.6% |
| CCS(=O)(=O)N1CCN(c2ccc([N+](=O)[O-])c(NCc3cccnc3)c2)CC1 | -49.1% |
| O=C(Nc1cccc(C(F)(F)F)c1)c1csc(-c2ccncc2)n1 | -68.6% |
| Cc1ccc(NC(=O)C2CC2c2ccccc2)cc1 (stereo not shown) | 2.96% |
| N/C(Cc1ccc([N+](=O)[O-])cc1)=N\OC(=O)COc1ccccc1Cl | -21.2% |
| O=C(COC(=O)CNC(=O)c1ccc([N+](=O)[O-])o1)Nc1ncc(Cl)cc1Cl | -54.9% |
| CCCCCn1c(CN2CCN(Cc3ccccc3)CC2)nc2c1c(=O)[nH]c(=O)n2C | -72.3% |
| CCCNC(=O)Cn1cccc1C(=O)c1ccccc1 | 14.7% |
| CCOC(=O)c1oc2ccccc2c1COC(=O)CNC(=O)c1cccc(C)c1 | 3.66% |
| C=CCNC(=O)/C(=C/c1cn(-c2ccccc2)nc1-c1cccc([N+](=O)[O-])c1)NC(=O)c1ccccc1 | -3.58% |
| COc1ccc(CCNC(=O)c2cccc3c2C(=O)N(C2CCCCC2)C3)cc1OC | -24.1% |
| CCN1C(=O)S/C(=C/c2ccc(Oc3ccc([N+](=O)[O-])cn3)c(OC)c2)C1=O | 9.24% |
| Cc1cc(C)n(-c2nncn2/N=C/c2ccccc2F)n1 | 3.06% |
| CCOC(=O)c1cc(-c2ccccc2C)nn1CC1CC(c2ccc(OC)cc2)=NO1 (stereo not shown) | 3.54% |
| COc1cccc(CN(C)C(=O)CSCC(=O)Nc2cc(C)on2)c1OC | 11.6% |
| Cc1ccccc1NC(=O)COC(=O)Cc1ccsc1 | 12.7% |
| COc1cccc(CN(C)C(=O)c2ccc(NS(=O)(=O)c3ccc(F)cc3)cc2)c1OC | -9.34% |
